According to PubChem BioAssay:
Active and inactive are the calls of the source.

Legend:
[1] = tested on: Plasmodium falciparum Sir2 (PF13_0152, Sir2A); test: Plasmodium falciparum Sir2A binding compounds – biochemical, small-molecule microarray, 635 nm fluorescence, primary screen (AID 1098); details: fluorescence 635 nm, higher = more signal;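 also: score merges spot fluorescence intensity with its signal-to-noise ratio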
[2] = probe aDKK1 binding to arrayed compounds – biochemical, biotinylated probe, 635/667 nm fluorescence, primary screen (AID 1099); details: small-molecule microarray, higher = more signal;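 also: score merges 667nm spot fluorescence with signal to noise across triplicate slides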
[3] = probe aCHRDL2 binding to arrayed compounds – biochemical, biotinylated probe, 635/667 nm fluorescence, primary screen (AID 1100); details: small-molecule microarray, higher = more signal
[4] = change in splice reporter luminescence, either direction, cell-based, HEK293, spliceosome inhibition project, primary screen (AID 1101); details: HEK293 splicing luciferase reporter, 24 h, higher = more signal, called active from +8 up or from −8 down;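 also: HEK293 cells carrying a splicing-competent luciferase reporter gene; test concentration not given here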
[5] = biological target: Fibroblast growth factor 10 (Homo sapiens) (UniProt O15520); test: compounds binding fibroblast growth factor 10 – biochemical, small-molecule microarray, 635 nm fluorescence, primary screen (AID 1102); details: FGF10 binding, fluorescence 635 nm, higher = more signal
[6] = tested on: glycogen synthase kinase-3 (GSK3A per assay name; protocol says GSK3B); test: compounds binding glycogen synthase kinase-3 – biochemical, small-molecule microarray, 635 nm fluorescence, GSK3A, primary screen (AID 1103); details: fluorescence 635 nm, higher = more signal; also: the record names both GSK3A and GSK3B
[7] = biological target: Epidermal growth factor receptor (Homo sapiens) (UniProt P00533); test: compounds binding epidermal growth factor receptor – biochemical, small-molecule microarray, 635 nm fluorescence, primary screen (AID 1104); details: EGFR binding, higher = more signal;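 also: score merges 667 nm emission intensity with spot signal to noise over triplicate slides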
[8] = biological target: Follistatin-related protein 3 (Homo sapiens) (UniProt O95633); test: compounds binding follistatin-related protein 3 – biochemical, small-molecule microarray, 635 nm fluorescence, primary screen (AID 1105); details: FSTL3 binding, higher = more signal;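 also: score merges emission near 667 nm and signal to noise per printed spot across three slides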
[9] = biological target: Dickkopf-related protein 1 (Homo sapiens) (UniProt O94907); test: small molecules binding DKK1 protein – biochemical, small-molecule microarray, 635 nm fluorescence scan, primary screen (AID 1106); details: higher = more signal;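 also: score merges emission near 667 nm with signal to noise over three replicate slides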
[10] = tested on: Inhibin beta A chain (activin A); test: small molecules binding activin A – biochemical, small-molecule microarray, 635 nm fluorescence scan, primary screen (AID 1107); details: INHBA, higher = more signal;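 also: mouse activin A protein probed at 4.33 µg/mL on printed slides; score merges bound-protein fluorescence near 667 nm with spot signal-to-noise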
[11] = tested on: Human papillomavirus type 1a protein E7 (residues 44-93); test: small molecules binding HPV E7 44-93 – biochemical, small-molecule microarray, residues 44-93, 635 nm fluorescence, primary screen (AID 1108); details: fluorescence 635 nm, higher = more signal;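 also: E7 fragment applied at 1 µg/mL in TBST for 1 h at 4 C; score combines spot fluorescence with its signal to noise ratio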
[12] = hepatitis C replication reporter changes, two-sided – Huh7 cells, luciferase reporter, HCV replication inhibitor project, primary screen (AID 1109); details: Huh7 HCV replicon luciferase reporter, 48 h; higher = more signal;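 also: huh7 hepatoma cells harbouring a luciferase neomycin HCV replicon reporter; luciferase luminescence as measure of HCV replicon replication; test concentration not given here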
[13] = biological target: Left-right determination factor 2 (Homo sapiens) (UniProt O00292); test: small molecules binding LEFTY2 protein – biochemical, small-molecule microarray, 635 nm fluorescence scan, primary screen (AID 1110); details: higher = more signal
[14] = biological target: Calmodulin-1 (Homo sapiens) (UniProt P0DP23); test: small molecules binding calmodulin-1 with EGTA – biochemical, small-molecule microarray, Cy5-labelled CALM1, profiling panel (AID 1111); details: Cy5-CALM1 binding fluorescence, higher = more signal;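 also: labelled calmodulin applied in Tris saline Tween buffer holding calcium plus EGTA and DTT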
[15] = biological target: Calmodulin-1 (Homo sapiens) (UniProt P0DP23); test: small molecules binding Ca-loaded calmodulin-1 – biochemical, small-molecule microarray, Cy5-labelled CALM1, plus calcium, artefact control for SMM control-protein annotation, profiling panel (AID 1112); details: Cy5-CALM1 binding fluorescence, higher = more signal;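 also: score merges spot fluorescence with signal to noise from triplicate slides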
[16] = probe aWnt5a binding to arrayed compounds – biochemical, biotinylated probe, 635/667 nm fluorescence, primary screen (AID 1113); details: small-molecule microarray, higher = more signal;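 also: score merges 667 nm fluorescence intensity with signal-to-noise per printed feature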
[17] = probe aShh binding to arrayed compounds – biochemical, biotinylated probe, 635/667 nm fluorescence, primary screen (AID 1114); details: small-molecule microarray, higher = more signal;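 also: probe is biotin-labelled aShh protein from a stem cell growth factor screen; measures binding of labelled protein to compounds printed on the slide; score merges feature fluorescence at 667 nm with signal-to-noise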
[18] = probe aNog binding to arrayed compounds – biochemical, biotinylated probe, 635/667 nm fluorescence, primary screen (AID 1115); details: small-molecule microarray, higher = more signal;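 also: probe is biotinylated aNog protein used at 0.15 µg/mL for 1 h at 4 C; z-score combines 667 nm fluorescence of each spot with its signal to noise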
[19] = biological target: Torsin-1A-interacting protein 1 (Homo sapiens) (UniProt Q5JTV8); test: compound microarray binding of lysate hLAP1 – cell lysate, small-molecule microarray, COS7 lysate, 635/667 nm fluorescence, primary screen (AID 1116); details: 635 nm fluorescence, higher = more signal
[20] = biological target: Alpha-bungarotoxin (Bungarus multicinctus) (UniProt P60615); test: compounds binding labelled alpha-BTX control protein – biochemical, small-molecule microarray, Alexa647 label, 635/667 nm fluorescence, artefact control for SMM control protein annotation, profiling panel (AID 1117); details: alpha-BTX-A647 binding fluorescence, higher = more signal
Alpha-bungarotoxin (Bungarus multicinctus), sequence (P60615 whole entry, looked up): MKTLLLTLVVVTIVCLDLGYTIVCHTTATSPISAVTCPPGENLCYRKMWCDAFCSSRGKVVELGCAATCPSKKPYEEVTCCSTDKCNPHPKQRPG

Torsin-1A-interacting protein 1 (Homo sapiens), sequence (Q5JTV8 whole entry, looked up): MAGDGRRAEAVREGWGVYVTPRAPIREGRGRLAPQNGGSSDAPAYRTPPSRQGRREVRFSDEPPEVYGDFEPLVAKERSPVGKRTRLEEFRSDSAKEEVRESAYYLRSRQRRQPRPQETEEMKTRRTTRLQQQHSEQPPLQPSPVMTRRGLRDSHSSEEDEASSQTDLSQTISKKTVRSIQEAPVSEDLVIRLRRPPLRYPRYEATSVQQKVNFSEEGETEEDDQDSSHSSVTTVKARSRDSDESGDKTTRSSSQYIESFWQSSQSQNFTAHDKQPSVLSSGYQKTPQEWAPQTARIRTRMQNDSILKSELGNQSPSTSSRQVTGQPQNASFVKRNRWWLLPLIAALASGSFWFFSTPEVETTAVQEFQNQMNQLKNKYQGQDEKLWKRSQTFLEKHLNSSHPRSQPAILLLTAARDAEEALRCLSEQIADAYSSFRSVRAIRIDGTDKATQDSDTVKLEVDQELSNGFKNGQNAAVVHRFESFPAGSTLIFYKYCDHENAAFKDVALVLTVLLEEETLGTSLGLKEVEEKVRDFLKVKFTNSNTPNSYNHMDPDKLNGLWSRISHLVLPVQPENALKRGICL
Left-right determination factor 2 (Homo sapiens), sequence (O00292 whole entry, looked up): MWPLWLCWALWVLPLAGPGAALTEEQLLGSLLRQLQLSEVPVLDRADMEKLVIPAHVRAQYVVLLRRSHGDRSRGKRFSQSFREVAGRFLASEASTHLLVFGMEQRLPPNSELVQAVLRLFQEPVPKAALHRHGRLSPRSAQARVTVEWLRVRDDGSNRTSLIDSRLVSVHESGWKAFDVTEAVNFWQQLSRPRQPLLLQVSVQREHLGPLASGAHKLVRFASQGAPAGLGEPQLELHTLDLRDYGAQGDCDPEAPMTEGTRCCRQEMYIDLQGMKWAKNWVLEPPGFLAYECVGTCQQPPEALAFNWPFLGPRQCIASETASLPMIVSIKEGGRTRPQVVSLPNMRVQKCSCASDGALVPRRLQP
Epidermal growth factor receptor (Homo sapiens), sequence (P00533 whole entry, looked up): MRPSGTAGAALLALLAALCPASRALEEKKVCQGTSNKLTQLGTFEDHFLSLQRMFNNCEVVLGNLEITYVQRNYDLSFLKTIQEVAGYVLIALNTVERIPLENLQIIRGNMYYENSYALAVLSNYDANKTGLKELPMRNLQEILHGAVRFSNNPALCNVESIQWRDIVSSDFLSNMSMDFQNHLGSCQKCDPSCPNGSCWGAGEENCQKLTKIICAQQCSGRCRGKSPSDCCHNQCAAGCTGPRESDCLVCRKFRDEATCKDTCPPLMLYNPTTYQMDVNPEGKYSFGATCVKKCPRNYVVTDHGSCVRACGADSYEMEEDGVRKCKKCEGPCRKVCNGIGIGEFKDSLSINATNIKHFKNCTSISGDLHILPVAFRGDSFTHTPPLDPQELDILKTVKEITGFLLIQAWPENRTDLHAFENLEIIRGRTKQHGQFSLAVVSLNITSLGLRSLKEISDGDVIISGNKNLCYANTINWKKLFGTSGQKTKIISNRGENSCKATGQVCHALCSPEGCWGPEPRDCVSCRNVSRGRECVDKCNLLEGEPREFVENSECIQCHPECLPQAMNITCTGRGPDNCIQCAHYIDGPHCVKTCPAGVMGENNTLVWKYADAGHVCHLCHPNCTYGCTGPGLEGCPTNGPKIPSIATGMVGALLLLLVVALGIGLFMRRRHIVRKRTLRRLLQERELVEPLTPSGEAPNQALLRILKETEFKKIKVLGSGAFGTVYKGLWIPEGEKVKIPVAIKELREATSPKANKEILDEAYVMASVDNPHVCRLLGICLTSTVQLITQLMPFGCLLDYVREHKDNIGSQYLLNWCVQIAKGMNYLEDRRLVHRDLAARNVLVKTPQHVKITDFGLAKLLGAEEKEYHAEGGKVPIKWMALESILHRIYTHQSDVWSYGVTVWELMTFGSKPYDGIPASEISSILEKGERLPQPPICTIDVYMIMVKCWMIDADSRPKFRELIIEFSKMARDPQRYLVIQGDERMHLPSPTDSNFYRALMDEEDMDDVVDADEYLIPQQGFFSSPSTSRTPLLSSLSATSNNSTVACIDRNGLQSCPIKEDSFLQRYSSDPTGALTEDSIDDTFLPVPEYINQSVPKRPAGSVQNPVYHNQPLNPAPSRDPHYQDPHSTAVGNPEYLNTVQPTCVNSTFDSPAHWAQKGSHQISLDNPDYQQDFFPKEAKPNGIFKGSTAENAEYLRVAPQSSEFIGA
Follistatin-related protein 3 (Homo sapiens), sequence (O95633 whole entry, looked up): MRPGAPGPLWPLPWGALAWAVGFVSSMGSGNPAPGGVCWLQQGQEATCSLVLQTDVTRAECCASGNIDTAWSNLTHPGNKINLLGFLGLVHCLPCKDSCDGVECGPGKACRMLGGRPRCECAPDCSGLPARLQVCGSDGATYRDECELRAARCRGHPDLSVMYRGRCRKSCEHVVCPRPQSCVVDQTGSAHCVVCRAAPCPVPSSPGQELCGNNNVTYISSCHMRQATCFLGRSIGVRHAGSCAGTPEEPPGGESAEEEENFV
Fibroblast growth factor 10 (Homo sapiens), sequence (O15520 whole entry, looked up): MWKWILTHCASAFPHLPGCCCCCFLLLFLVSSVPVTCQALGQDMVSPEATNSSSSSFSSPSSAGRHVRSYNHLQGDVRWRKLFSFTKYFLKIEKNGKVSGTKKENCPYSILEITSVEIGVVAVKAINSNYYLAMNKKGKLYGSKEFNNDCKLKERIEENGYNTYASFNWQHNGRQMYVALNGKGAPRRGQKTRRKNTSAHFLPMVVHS
Dickkopf-related protein 1 (Homo sapiens), sequence (O94907 whole entry, looked up): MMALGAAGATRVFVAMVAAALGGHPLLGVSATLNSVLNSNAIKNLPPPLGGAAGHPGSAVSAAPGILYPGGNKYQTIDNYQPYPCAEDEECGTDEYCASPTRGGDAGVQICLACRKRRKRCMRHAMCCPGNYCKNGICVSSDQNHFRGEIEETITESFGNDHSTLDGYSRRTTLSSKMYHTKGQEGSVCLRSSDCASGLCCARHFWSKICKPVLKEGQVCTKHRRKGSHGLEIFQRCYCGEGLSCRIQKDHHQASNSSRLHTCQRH

Row | SMILES | composite z-score [1] | composite z-score [2] | composite z-score [3] | z-score [4] | composite z-score [5] | composite z-score [6] | composite z-score [7] | composite z-score [8] | composite z-score [9] | composite z-score [10] | composite z-score [11] | z-score [12] | composite z-score [13] | composite z-score [14] | composite z-score [15] | composite z-score [16] | composite z-score [17] | composite z-score [18] | composite z-score [19] | composite z-score [20]
1 | COc1ccc(NN2C(C(O)c3ccc(I)cc3)C=CC3C(=O)N(C4CCCCC4)C(=O)C32)cc1 (stereo not given) | 0.404 | 0.519 | 0.792 | 0.293 (inactive) | 1.33 | 1.31 | 0.479 | 1.46 | 0.0284 | 0.504 | 1.43 | -2.6 | 0.349 | 1.21 | 0.679 | 0.18 | -0.147 | 0.261 | 0.811 | 1.45
2 | NC(=O)NCC#Cc1ccc2c(c1)[C@]1(C(=O)N2)[C@H](c2ccc(OCCO)cc2)N2[C@H](c3ccccc3)[C@H](c3ccccc3)OC(=O)[C@H]2[C@@H]1C(=O)NC[C@H](O)c1ccccc1 | 1.24 | 0.0619 | 0.909 | 0.199 (inactive) | 0.131 | -0.708 | -0.256 | -0.216 | -0.229 | 0.902 | 1.01 | -1.27 | -0.375 | 0.0317 | -0.194 | -0.0572 | -0.367 | -0.559 | 0.727 | 0.502
3 | COc1ccc(C(=O)Nc2ccc(CN3C(=O)[C@@]4(O[C@@H](CCn5cc(CCO)nn5)[C@H]([Si](C)(C)c5ccc(OC)cc5)[C@H]4C)c4ccccc43)cc2)cc1 | 1.36 | 0.635 | 0.559 | -1.8 (inactive) | 0.939 | 1.14 | 0.492 | 1.28 | 1 | 1.57 | 1.33 | -5.11 | 0.904 | -0.0429 | -0.668 | 0.0433 | -0.0146 | 0.0117 | 1.09 | 0.829
4 | CC(C)(C)N1CC=CC23O[C@@H]4C=CCOC(=O)[C@@H]4[C@H]2C(=O)N(CCO)[C@@H]3C1=O (stereo not given in full) | 1.75 | -0.243 | 0.375 | -0.273 (inactive) | -1.05 | -1.14 | -0.687 | -0.955 | -1.44 | -0.545 | 0.0175 | -0.471 | -1.37 | -0.605 | 0.546 | -0.15 | 0.0136 | -0.364 | -0.843 | -0.7
5 | CCCN1C(=O)[C@]2(CCC(=O)OC(C)(C)C)N=C(c3ccc(OCCCO)cc3)O[C@@H]2c2ccccc21 | 0.715 | 0.173 | 1.16 | 0.0554 (inactive) | 1.31 | 1.21 | -0.413 | 0.299 | -0.175 | 1.31 | 1.17 | -2.87 | -0.399 | -0.0977 | -0.148 | -0.124 | 0.0469 | 0.175 | 3.34 | 0.28
6 | COc1ccc([Si](C)(C)[C@@H]2[C@@H](CC(=O)N3Cc4ccccc4C[C@H]3CO)O[C@]3(C(=O)N(Cc4cccc(N5CCOC5=O)c4)c4ccccc43)[C@H]2C)cc1 | 1.21 | -0.503 | -0.562 | -0.589 (inactive) | 0.628 | 0.717 | 1.01 | 1.37 | 1.21 | 0.792 | 1.02 | -3.46 | 0.736 | -0.695 | -0.611 | -0.0684 | -0.0243 | -0.397 | 0.0192 | 0.258
7 | COC(=O)[C@@]1(Cc2ccccc2)[C@H]2c3cc(C(=O)N(C)C)n(Cc4ccc(C(F)(F)F)nc4)c3C[C@H]2CN1C(=O)c1ccccc1 | 1.52 | 1.17 | 1.24 | -1.16 (inactive) | 1.08 | 1.12 | -0.405 | 0.885 | -0.547 | 0.822 | 1.49 | -1.3 | -0.287 | 1.9 | 1.14 | 0.223 | 0.941 | 2.05 | 1.91 | 0.82
8 | CC(C)N1C(=O)C[C@@](C(=O)NCCN2CCOCC2)(c2ccc([N+](=O)[O-])cc2)[C@H]1c1ccc(CO)cc1 | 1.88 | -0.477 | 0.447 | -0.286 (inactive) | -0.945 | -0.175 | -1.12 | -0.854 | -1.03 | 0.16 | -0.0369 | 0.323 | -1.07 | -0.701 | -0.272 | -0.298 | -0.221 | -0.478 | 2.15 | -0.418
9 | CCOC(=O)C1=CC[C@@H](c2ccc(OC)cc2)N(S(=O)(=O)c2ccc(C)cc2)[C@H]1c1ccc(C)cc1 | 0.71 | 0.528 | 0.836 | -0.0291 (inactive) | 0.642 | 1.07 | -0.0102 | 0.887 | -0.346 | 0.588 | 1.33 | -0.12 | -0.0746 | 0.783 | 0.894 | 0.0509 | 0.216 | -0.201 | 0.467 | 0.611
10 | COC(=O)[C@@]1(Cc2ccccc2)[C@H]2c3cc(C(=O)N(C)C)n(Cc4ccc(S(C)(=O)=O)cc4)c3C[C@H]2CN1C(=O)c1ccccc1 | 0.308 | 1.1 | 1.22 | 0.376 (inactive) | 0.648 | 0.0903 | -0.366 | -0.0624 | -0.618 | 0.749 | -1.1 | -0.912 | -0.115 | 1.69 | 1.11 | 0.0613 | 0.954 | 0.35 | 1.29 | 0.548
11 | CC(C)C(=C=CC[C@H](O)c1ccccc1OCCO)C[C@H](O)COCc1ccccc1 | 1.63 | -0.293 | -0.0177 | -0.114 (inactive) | 0.444 | -0.409 | -0.593 | -0.428 | -0.42 | 0.482 | 0.257 | -1.88 | -0.274 | 0.444 | -0.457 | -0.128 | -0.0681 | -0.391 | -0.251 | 0.257
12 | [N-]=[N+]=Nc1ccccc1C[C@@]1(C(=O)NCc2ccccc2)N=C(c2ccc(OCCCO)cc2)O[C@@H]1c1ccccc1N=[N+]=[N-] | 1.07 | 0.61 | 1.01 | -0.457 (inactive) | 1.1 | 0.913 | 0.0359 | 0.309 | -0.0102 | 1.04 | -0.334 | -3.01 | -0.0656 | 1.69 | 0.683 | 0.33 | 0.171 | 1.18 | 1.19 | 1.97
